# This is a sample that favours compounds with a hit; in the whole collection about 9.9% have one here.
# Tau fibril FP: blocks human tau fibril formation measured by polarization; K18 P301L tau heparin fibrillization, Alexa594 FP, 6 h; Potency, µM (titrated, usually from 57.7 µM), usual class: inhibitors; P10636; 0.39% of 280,000 active; active = well fitted curve in the direction sought with a large enough effect; inconclusive = small, poorly fitted or top-dose-only effect, or another doubt; inactive = no such curve, though single readings can be large; an effect the other way counts as inactive or inconclusive; also: nearly all actives have a fitted effect of over 55% in size
# Target sequence (P10636 561-689 P618L limits assumed): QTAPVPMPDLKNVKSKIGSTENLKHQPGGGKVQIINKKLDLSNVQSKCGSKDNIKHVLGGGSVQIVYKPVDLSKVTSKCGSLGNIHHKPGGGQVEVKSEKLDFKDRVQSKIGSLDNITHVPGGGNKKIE
#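 Human tau K18 […] P301L fragment, 15 uM unlabeled plus 0.24 uM Alexa 594-labeled tau (final), with compound and 20 uM heparin in 100 mM sodium acetate pH 7; 6 hr at 37 C, then Alexa 594 FP read.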
# Tau fluor counter: counter-screen for tau fibril formation inhibitors | tau K18 P301L Alexa594 fluorescence, heparin fibrillization | Potency, µM (doses to about 57.7 µM) | 0.93% of 280,000 active | AID 1463; active = well fitted curve in the direction sought with a large enough effect; inconclusive = small, poorly fitted or top-dose-only effect, or another doubt; inactive = no such curve, though single readings can be large; an effect the other way counts as inactive or inconclusive; also: nearly all actives have a fitted effect of over 55% in size
#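 Human K18 P301L tau (15 uM unlabeled plus 0.24 uM Alexa 594-labeled, final) in 100 mM sodium acetate pH 7 was mixed with compound and 20 uM heparin and incubated 6 hr at 37 C.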
# Tau ThT inhib: tau fibrillization inhibition (ThT binding); AID 1460; P10636; 2.1% of 270,000 active; recombinant tau K18 P301L (four-repeat tau fragment), heparin-induced fibrillization, ThT fluorescence; Potency, µM (doses to about 57.4 µM), most hits filed as inhibitors; active = well fitted curve in the direction sought with a large enough effect; inconclusive = small, poorly fitted or top-dose-only effect, or another doubt; inactive = no such curve, though single readings can be large; an effect the other way counts as inactive or inconclusive; also: nearly all actives have a fitted effect of over 55% in size
#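 In this qHTS, human K18 P301L tau is incubated with compound and heparin for 6 hr at 37 C, and Thioflavin T fluorescence then reports fibril load.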
# ALDH1A1 inh: blocks purified human ALDH1A1 activity; Purified ALDH1A1, NADH fluorescence, propionaldehyde substrate; Potency, µM (highest dose often 75.3 µM), actives largely listed as inhibitors; 7.3% of 220,000 active; AID 1030
# JMJD2E inh: blocks human JMJD2E demethylase activity | B2RXH2 | JMJD2E catalytic domain, FDH-coupled NADH fluorescence (FDH is formaldehyde dehydrogenase) | Potency, µM (highest dose often 57.1 µM), actives largely listed as inhibitors | 1.6% of 230,000 active; also: nearly all actives have a fitted effect of over 50% in size
# Target sequence (B2RXH2 1-337 limits assumed): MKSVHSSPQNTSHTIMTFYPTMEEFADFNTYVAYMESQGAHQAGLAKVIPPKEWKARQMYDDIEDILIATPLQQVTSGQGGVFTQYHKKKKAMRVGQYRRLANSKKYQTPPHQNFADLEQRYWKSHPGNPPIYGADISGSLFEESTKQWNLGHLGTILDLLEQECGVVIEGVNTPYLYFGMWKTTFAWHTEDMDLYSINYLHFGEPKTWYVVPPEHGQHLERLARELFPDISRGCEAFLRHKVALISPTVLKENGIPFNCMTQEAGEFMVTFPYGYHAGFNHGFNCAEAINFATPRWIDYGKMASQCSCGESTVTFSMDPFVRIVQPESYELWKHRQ
# HPGD block: HPGD (human) dehydrogenase inhibition | Potency, µM, actives largely listed as inhibitors | AID 894 | P15428 | 4.3% of 150,000 active | purified HPGD, NADH fluorescence kinetic, PGE2 substrate
#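 20 nM HPGD preincubated 15 min at room temperature with compound in 50 mM Tris-HCl pH 8, 0.01% Tween 20. Started with 1 mM NAD+ and 30 uM prostaglandin E2; NADH fluorescence (360/450 nm) read 5 times over 30-s intervals, last minus first.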
# Numbers stand for hits; - = inactive; ? = inconclusive; . = not tested or not shown; [ ] = another dose, or the depositor's remark. Unless noted, calls follow the shape of the dose curve; as a rule, active = well fitted inhibition curve with a large enough effect (not every such curve was filed as active); inconclusive = small, poorly fitted or top-dose-only effect, or another doubt; inactive = no such curve, though single readings can be large or run the other way.
SMILES,Tau fibril FP,Tau fluor counter,Tau ThT inhib,ALDH1A1 inh,JMJD2E inh,HPGD block
Cc1ccc(/C=C2\SC(N3CCN(C(c4ccccc4)c4ccccc4)CC3)=NC2=O)o1,-,-,-,-,-,3.5µM
Cc1ccc(-n2[nH]c(C)c(C=Nc3ccc4[nH]c(=O)[nH]c4c3)c2=O)cc1,-,?,?,-,-,-
Cc1c(C(=O)OCC2CCCO2)[nH]c2c1C(=O)CC(c1ccco1)C2 (stereo not given),-,-,?,7.1µM,?,?
O=C(/C=C/Sc1ccccc1)c1ccccc1,?,-,?,7.9µM,-,?
CCC(C)(C)n1nnnc1CN(Cc1cccs1)Cc1cc2cc(OC)ccc2[nH]c1=O,-,-,-,?,?,-
NNC(=O)c1cnn(Cc2ccccc2)c1N,-,-,-,13µM,-,-
COc1cc(/C=N/NC(=O)Cc2csc(C)n2)ccc1OCC(C)C,-,-,-,-,-,.
Cc1nn(-c2ccccc2)c(Cl)c1/C=C1/C(=N)N2N=C(C(C)C)SC2=NC1=O,-,-,?,?,?,22µM
Cc1ccccc1NC(=O)CCSc1nnnn1-c1ccccc1,-,-,-,8.9µM,-,-
CCOC(=O)N1CCN(C(=O)/C=C/c2cccc([N+](=O)[O-])c2)CC1,-,-,-,-,-,.
COc1ccc(Cl)cc1C(=O)NNC(=S)NC(=O)c1cc(-c2ccccc2)nc2ccccc12,-,-,-,32µM,-,?
CC1=NN(c2cccc(C(=O)O)c2)C(=O)/C1=C\C=C/c1ccccc1,?,?,7.1µM,?,-,.
Nc1ccc(-c2cc(-c3cccc(N)c3)nc(-c3ccccc3)n2)cc1,-,3.55µM[quencher],?,?,?,-
CNc1nc2[nH]c(=O)c3c(c2s1)OC(N)=C(C#N)C3c1cccc(F)c1 (stereo not given),-,-,-,7.1µM,-,?
Cc1onc(-c2c(Cl)cccc2Cl)c1C(=O)N[C@H]1C(=O)N2[C@H]1SC(C)(C)[C@H]2C(=O)O,.,.,.,-,-,10µM
Cn1c(=O)c2nc(SCC(=O)Nc3cc(Cl)ccc3Cl)n(C)c2n(C)c1=O,-,-,-,.,.,.
CSC(=NC#N)N1CCN(c2ccccn2)CC1,-,-,?,17.8µM,-,.
CC(C)(C)c1cc(CN2CCCCC2)cc(C(C)(C)C)c1O,-,-,-,14.1µM,?,-
Cc1ccc(Nc2nc3ccccc3s2)c(C)c1,-,-,-,-,-,-
CCCNC(=O)NC(=O)COC(=O)CNS(=O)(=O)/C=C/c1ccccc1,-,-,-,-,-,.
CCCOc1ccc(C(=O)Nc2ccc(Cl)c(-c3nc4ncccc4o3)c2)cc1,-,?,-,.,.,.
OCCC1CN(Cc2cccn2-c2cccnc2)CCN1C1CCCC1 (stereo not given),-,-,-,.,-,.
S=c1[nH]nc(C2CCCCC2)n1/N=C/C(Cl)=C\c1ccccc1,-,-,?,-,-,-
Cn1nc(C(F)(F)F)c(C(=O)Nc2ccc(F)cc2F)c1Sc1ccc(Cl)cc1,-,-,-,-,-,-
CN1CCN(C(=O)c2ccc(CSc3ccc(Cl)cc3)cc2)CC1,-,-,-,-,-,8.91µM
SMILES,Tau fibril FP,Tau fluor counter,Tau ThT inhib,ALDH1A1 inh,JMJD2E inh,HPGD block
Oc1cccc2c(NC(=S)Nc3ccc(OC(F)F)cc3)cccc12,?,16µM[quencher],11µM,?,-,?
O=S(=O)(c1ccccc1)c1nc(-c2ccco2)oc1NCc1cccnc1,-,-,-,?,-,-
CCn1ncc(/C=N\NC(=O)Cc2ccc([N+](=O)[O-])cc2)c1C,-,-,-,-,-,-
COc1ccccc1/C=C1\SC(=S)N(C(C(=O)O)c2ccccc2)C1=O (stereo not given),-,-,?,.,-,.
NNC(=O)c1[nH]c2ccc(Br)cc2c1-c1ccccc1,-,?,-,0.16µM,?,.
Cc1ccc(OC(=O)CCN2C(=O)c3ccccc3C2=O)cc1C,-,?,?,?,-,.
CCOc1cc(C2C3=C(CCCC3=O)NC3=C2C(=O)CCC3)cc(Cl)c1O,-,-,-,-,?,-
CCOC(=O)c1[nH]c(C)c(/C(O)=C2\C(=O)C(=O)N(CCCN3CCOCC3)C2c2cccnc2)c1C (stereo not given),-,-,?,?,-,-
CCOc1ccc(NC(=O)CSc2nc3cccnc3n2CCOC)cc1,-,-,-,28µM,-,-
CCOC(=O)c1sc(N(Cc2ccccc2)C(=O)CSc2ncn[nH]2)nc1C,?,?,-,4.5µM,?,-

# Bioassay records: PubChem BioAssay, National Center for Advancing Translational Sciences (NCATS)
